The record followed here is PubChem BioAssay AID720697 (Broad Institute, 2013).

The structures appear in SMILES notation. Measured potencies and affinities stand elsewhere. Inconclusive results are not listed. A number with no mark means an inactive call.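 How the source made its calls: active means signal loss with fitted half-maximal concentration at or below twice the top valid tested dose in every test run; inconclusive means runs disagree, flat 30 to 70% signal loss, or poor fit; inactive means all runs flat, opposite direction, or potency beyond limit.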

The experiment in a line: HEK293T cytotoxicity, dose response, cytotoxicity control for miR-122 modulator project, cell-based, inhibitor set, cherry-pick, set 2 (AID 720697).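 Further: 0% = median of neutral control wells and -100% = MG132 positive control wells.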 The settings on record: HEK293T viability, CellTiter-Glo luminescence, 48 h; series mostly up to 26 µM; activity change, negative = cytotoxicity: at the top concentration.
With `CO[C@@H]1CN(C)C(=O)c2ccc(NC(=O)c3ccc(Oc4ccccc4)cc3)cc2OC[C@H](C)NC[C@H]1C`, the “activity change, negative = cytotoxicity” value was 17.2%. As for `CC(C)NC(=O)Nc1ccc2c(c1)C(=O)N(C)[C@H]1CC[C@H](CC(=O)NCC(F)(F)F)O[C@H]1CO2`, the “activity change, negative = cytotoxicity” value was 90.7%.

Take `CCC(=O)N1[C@H](CO)[C@H](c2ccccc2)[C@@H]1CN(CC)C(=O)c1ccccc1`: the “activity change, negative = cytotoxicity” value was 138% [at 23.5 µM].

Turning to `C[C@H]1CN([C@@H](C)CO)C(=O)c2cc(C#Cc3cccnc3)cnc2O[C@H]1CN(C)S(=O)(=O)c1ccccc1F`, the “activity change, negative = cytotoxicity” value was 38.2%. As to `CC(C)C(=O)Nc1ccc2c(c1)C(=O)N(C)[C@@H]1CC[C@@H](CC(=O)N[C@H](C)c3ccccc3)O[C@@H]1CO2`, the “activity change, negative = cytotoxicity” value is 50.7% [at 23.5 µM].

With `O=C(NCC(c1cccnc1)N1CCOCC1)NC1CCCCC1` (configuration not stated), the “activity change, negative = cytotoxicity” value is 83.2%. Turning to `CCCNC(=O)C[C@H]1CC[C@@H]2[C@H](COc3ccc(NC(=O)c4cccs4)cc3C(=O)N2C)O1`, the “activity change, negative = cytotoxicity” value was 31.6%. For `Cc1cnc(NC(=O)c2cc3c(C)nn(-c4ccccc4)c3s2)s1`, the “activity change, negative = cytotoxicity” value is 54.1%. With `Cc1cccc(NC(=O)c2sc3nc(-c4ccc(F)cc4)cn3c2C)n1`, the “activity change, negative = cytotoxicity” value is 102%. For the compound `CN1C(=O)c2cc(NC(=O)c3cccs3)ccc2OC[C@@H]2O[C@@H](CC(=O)NCCN3CCCCC3)CC[C@@H]21`, the “activity change, negative = cytotoxicity” value is 36.2% [at 23.5 µM]. Consider `C/C=C/c1ccc([C@H]2[C@@H](CO)N(C(=O)C3CC3)[C@H]2CN(C)C(=O)CC2CC2)cc1`, for which the “activity change, negative = cytotoxicity” value is 115%. As for `CCCNC(=O)N1[C@H](CO)[C@H](c2ccc(-c3ccccc3)cc2)[C@@H]1CNC(C)=O`, the “activity change, negative = cytotoxicity” value was 26.7%. Regarding `CNC(=O)C[C@@H]1CC[C@@H]2[C@@H](COc3ccc(NC(=O)Cc4cccs4)cc3C(=O)N2C)O1`, the “activity change, negative = cytotoxicity” value was 40.2%. As for `COc1ccc(S(=O)(=O)Nc2ccc3c(c2)CC(=O)N([C@@H](C)CO)C[C@@H](C)[C@H](CN(C)Cc2ccc(C(F)(F)F)cc2)O3)cc1`, the “activity change, negative = cytotoxicity” value was -44.1%. Take `CCCNC(=O)C[C@H]1CC[C@@H]2[C@@H](COc3ccc(NC(=O)c4ccc5c(c4)OCO5)cc3C(=O)N2C)O1`: the “activity change, negative = cytotoxicity” value is 139% [at 23.5 µM]. As for `COCCN(C[C@@H]1[C@H](c2ccccc2)[C@@H](CO)N1C(=O)C1CCC1)C(C)=O`, the “activity change, negative = cytotoxicity” value is 134% [at 23.5 µM]. The value for `C[C@@H]1CN([C@H](C)CO)S(=O)(=O)c2ccc(C3=CCCC3)cc2O[C@@H]1CN(C)C(=O)c1cnccn1` was 83.8%; that for `COc1ccc2[nH]c(=O)c(COC(=O)c3ccco3)cc2c1` was 18%. For `COc1ccccc1C#Cc1cnc2c(c1)C(=O)N([C@H](C)CO)C[C@H](C)[C@@H](CN(C)C(=O)c1ccc3c(c1)OCO3)O2`, the “activity change, negative = cytotoxicity” value was -27.6%. For `Cc1ccccc1-c1nc(CN2CCCC(C(=O)NCCCN3CCOCC3)C2)c(C)o1` (configuration not stated), the “activity change, negative = cytotoxicity” value was 124%.

`O=C(Nc1ccc(F)cc1)N1C[C@H]2[C@@H](c3ccccc31)[C@H](CO)N2C(=O)c1ccncc1`: the “activity change, negative = cytotoxicity” value is -10.7%. As for `CCN(C[C@@H]1N[C@@H](CO)[C@@H]1c1ccc(C2=CCCC2)cc1)C(=O)c1cccnc1`, the figure is -18.4% [at 23.5 µM]. On to `CCNC(=O)Nc1ccc2c(c1)C(=O)N(C)[C@H]1CC[C@H](CC(=O)NCCOC)O[C@@H]1CO2`, for which the “activity change, negative = cytotoxicity” value was -18.8%.

On to `CCN(C[C@H]1[C@H](c2ccccc2)[C@H](CO)N1C(=O)COC)S(C)(=O)=O`, for which the “activity change, negative = cytotoxicity” value was 222% [at 23.5 µM].

`CCCNC(=O)N1[C@@H]2CN(C(=O)c3ccccc3)c3ccccc3[C@@H]2[C@@H]1CO`: the “activity change, negative = cytotoxicity” value was 89.2%. As for `COc1cccc(C(=O)N2C[C@H]3[C@@H](c4ccccc42)[C@H](CO)N3C(C)=O)c1`, the “activity change, negative = cytotoxicity” value is 59.5%.

On to `COCC(=O)Nc1ccc2c(c1)C(=O)N(C)[C@H]1CC[C@@H](CC(=O)NC3CCCC3)O[C@H]1CO2`, for which the “activity change, negative = cytotoxicity” value is 12.9%.
